This is part of a sample that, as a whole, favours compounds with a hit. Of some 79,000 tested, about 15% had one in any assay. Unmarked numbers belong to inactive results. Activity calls are given as the source filed them. Rule as the data show it: active = growth inhibition above about 70%; inactive = the rest.

Test [1] can be described thus: NCI Yeast Anticancer Drug Screen. Data for the rad50 strain (AID 155).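 Also: 0% = growth of vehicle-only cultures of the same strain.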 Conditions: S. cerevisiae rad50 strain growth inhibition; at 50.0 µM; stronger effect = higher value. In short, it runs like this:
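Vehicle-treated cultures provide the reference for the growth inhibition reported for compound-exposed, repair-deficient yeast.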

Test [2] is described as follows: NCI Yeast Anticancer Drug Screen. Data for the mec2-1 strain (AID 157). To be noted: S. cerevisiae mec2-1 strain, at 50.0 µM, stronger effect = higher value. In short, it runs like this: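 Readout is yeast growth inhibition, normalised to vehicle-treated controls, in the mec2-1 strain exposed to compound.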
Test [3] can be described thus: NCI Yeast Anticancer Drug Screen. Data for the sgs1 mgt1 strain (AID 161).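 Also: 0% = growth of cultures given vehicle only.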 Conditions: S. cerevisiae sgs1 mgt1 strain, at 50.0 µM, stronger effect = higher value. In short, it runs like this: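 Growth of a repair-deficient yeast mutant was monitored after compound treatment and expressed as inhibition relative to vehicle-treated cultures.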
Test [4] can be described thus: NCI Yeast Anticancer Drug Screen. Data for the cln2 rad14 strain (AID 165).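 Also: 0% = growth equal to vehicle treated cultures.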 Conditions: S. cerevisiae cln2 rad14 strain, at 50.0 µM, stronger effect = higher value. In short, it runs like this: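 Relative to vehicle controls, growth inhibition of compound-treated cln2 rad14 yeast was recorded.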
The nature of test [5]: NCI Yeast Anticancer Drug Screen. Data for the bub3 strain (AID 167). To be noted: S. cerevisiae bub3 mutant strain, at 50.0 µM, stronger effect = higher value. In short, it runs like this:
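Mutant yeast screening strain plus compound; vehicle-treated cultures serve as the 0% inhibition reference.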

Test [6] can be described thus: NCI Yeast Anticancer Drug Screen. Data for the mlh1 rad18 strain (AID 175). Conditions: S. cerevisiae mlh1 rad18 strain growth inhibition; at 50.0 µM; stronger effect = higher value. In short, it runs like this: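 Test agents were incubated with a yeast strain of defined genotype (DNA damage repair defect). Inhibition of growth was derived by comparison with vehicle-exposed cultures.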

Consider `O=C(NCc1ccccc1)C1C2C=CC(C2)C1C(=O)NCc1ccccc1` (stereo unspecified), for which the growth inhibition in test [1] is -6.65%; in test [2] it was -10.8%; in test [3], 30.4%; in test [4], -6.3%; in test [5] it was 18.1%; in test [6] it was 5.85%.

`COc1cc(NC(N)=O)ccc1Nc1c2ccc(N)cc2nc2cc(N)ccc12`: the growth inhibition is 69.8% in test [1]; 22.6% in test [2]; 9.05% in test [3]; 43% in test [4]; -14.9% in test [5]; 27.6% in test [6].

On to `COc1ccc(C2=Nc3c(nc(SC)[nH]c3=O)NC(c3ccccc3)C2)cc1` (stereo unspecified), for which the growth inhibition is 9.45% in test [1]; 9.3% in test [2]; 19.3% in test [3]; 6.15% in test [4]; 28.3% in test [5]; -3.15% in test [6].

Take `Cc1cccc[n+]1CC(=O)c1ccc(Cl)cc1`: the growth inhibition is -8.05% in test [1]; 3.25% in test [2]; 1.05% in test [3]; -44.8% in test [4]; -4% in test [5]; 3.65% in test [6].

Regarding `Oc1c(Cl)cc(Cl)cc1C1N2CCCCC2C2c3cccn3-c3ccccc3N21` (stereo unspecified), the growth inhibition in test [1] was 22.4%; in test [2] it was 5.4%; in test [3], 18.3%; in test [4], 14.2%; in test [5], 21.2%; in test [6] it was -30.6%.

As for `O=C(NCC1=NCCN1)c1ccccc1`, the growth inhibition was 2.3% in test [1]; -2.7% in test [2]; -13.7% in test [3]; 12% in test [4]; 6.45% in test [5]; 10.7% in test [6].

As to `CNC(=O)OCC#CCOC(=O)NC`, the growth inhibition in test [1] is -17.5%; in test [2] it was -9.9%; in test [3], -23.2%; in test [4], -4.85%; in test [5], -10.5%; in test [6], -25.1%.

For the compound `CC(=O)Nc1ccc(Nc2nc(=O)[nH]c(=O)[nH]2)cc1`, the growth inhibition is -3.2% in test [1]; -12.6% in test [2]; 13.1% in test [3]; -0.55% in test [4]; -1.6% in test [5]; -32.6% in test [6].

As for `Cc1ccccc1NC(=O)CSc1nnc(-c2ccc(N=Cc3ccc(Cl)cc3)cc2)o1`, the growth inhibition in test [1] was -13.6%; in test [2], -30.9%; in test [3], 1.9%; in test [4], -4.75%; in test [5], -30%; in test [6] it was -17.8%.

On to `CSC(SC)=C1CCCC(=C(SC)SC)C1=O`, for which the growth inhibition is -6.95% in test [1]; -9.3% in test [2]; -9.55% in test [3]; 6.95% in test [4]; -0.45% in test [5]; -8.9% in test [6].

As for `CCCC(=O)OC1C=C2N3C(=O)C4CC56C(=CC(OC(C)=O)C7OC75)N4C(=O)C3CC26C2OC12` (stereo unspecified), the growth inhibition in test [1] is 83.3% (active); in test [2], 84.2% (active); in test [3], 89.7% (active); in test [4], 78.8% (active); in test [5] it was 76.3% (active); in test [6], 85.2% (active).

Turning to `CCCOC(=O)CCCC1=NC2=CC=CC3=NC(C)=NC(=N1)N23`, the growth inhibition in test [1] is -10.3%; in test [2], -3.4%; in test [3], -7.45%; in test [4], -45.1%; in test [5], -38.1%; in test [6] it was -7.45%.

On to `CCSc1ccc(C)cc1`, for which the growth inhibition in test [1] is 28.6%; in test [2], -3.15%; in test [3], -20.8%; in test [4] it was 26.5%; in test [5], -8.1%; in test [6], 12.6%.

Turning to `CCN1C(=O)/C(=C\c2coc3ccccc3c2=O)SC1=S`, the growth inhibition is -2.6% in test [1]; -34.7% in test [2]; 0.2% in test [3]; 0.5% in test [4]; -23.7% in test [5]; -0.2% in test [6].

With `O=C1OI(=O)(O)c2ccccc21` (stereo unspecified), the growth inhibition in test [1] was -4.35%; in test [2] it was -5.95%; in test [3], -7.5%; in test [4], -36.6%; in test [5] it was 5.2%; in test [6], 2.5%.

As to `N#Cc1c(-c2ccco2)cc(-c2ccccc2)[nH]c1=O`, the growth inhibition in test [1] is 31.8%; in test [2] it was 8.1%; in test [3], 18.1%; in test [4] it was 33.3%; in test [5], 9.7%; in test [6] it was 25.6%.

Consider `CCCCCCCCCCCCCCCC(=O)O`, for which the growth inhibition in test [1] was -12.9%; in test [2], -34.1%; in test [3], -18.9%; in test [4], -2.9%; in test [5] it was -29.8%; in test [6] it was -34.9%.

As for `O=C(CSSCC(=O)Nc1ccccc1O)Nc1ccccc1O`, the growth inhibition is -11.2% in test [1]; -8.15% in test [2]; -11.7% in test [3]; -24.1% in test [4]; 27.2% in test [5]; -4.85% in test [6].

For `CC1(C)C/C(=C\c2cccc(Cl)c2)C(=O)c2ccccc21`, the growth inhibition in test [1] was 11.8%; in test [2], 16.6%; in test [3], -0.75%; in test [4] it was -12.8%; in test [5] it was -5.65%; in test [6], 7.4%.

On to `CCCCNS(=O)(=O)c1ccc(-c2ccc3c(c2)-c2ccc(S(=O)(=O)NCCCC)cc2S3(=O)=O)cc1`, for which the growth inhibition in test [1] was 28.3%; in test [2] it was 7.05%; in test [3], 1.5%; in test [4], -33.2%; in test [5], 20.1%; in test [6], 9.7%.

Consider `CCOC(=O)c1c(Cl)c(CC)c(Cl)n2c1nc1ccccc12`, for which the growth inhibition is -12.7% in test [1]; -7.45% in test [2]; 14.8% in test [3]; -9.6% in test [4]; -2.8% in test [5]; 4.05% in test [6].

The record behind these values is PubChem BioAssay (NCI).
